# Results: PubChem BioAssay AID651818 (Broad Institute, 2012)
# Results with a measured potency or affinity are listed apart. Results filed as inconclusive are left out. Values without a mark were called inactive. Cut-off read from the data, not from the text of the source: inconclusive = activity change below about -55%; inactive = above that.
# Experiment: intracellular Trypanosoma cruzi inhibitors in host cells – cell-based, plate reader, cherry-pick samples, set 3, dose response (AID 651818)
# Settings: series mostly up to 10 µM; activity change, negative = inhibition: at the top concentration
row,SMILES,"activity change, negative = inhibition"
1,Cc1noc(C)c1S(=O)(=O)N(C)C[C@@H]1Oc2c(NS(=O)(=O)c3cn(C)cn3)cccc2C(=O)N([C@H](C)CO)C[C@@H]1C,-2.56%
2,C[C@H](CO)N1C[C@H](C)[C@H](CN(C)C(=O)Nc2ccccc2)Oc2c(NC(=O)Nc3ccc(C(F)(F)F)cc3)cccc2C1=O,-8.83% [at 5 µM]
3,C[C@H](CO)N1C[C@H](C)[C@@H](CN(C)S(=O)(=O)c2ccc(F)cc2)Oc2c(NC(=O)C3CCOCC3)cccc2C1=O,13.3%
4,Cc1noc(C)c1NC(=O)N(C)C[C@@H]1Oc2c(NC(=O)NC3CCCCC3)cccc2C(=O)N([C@@H](C)CO)C[C@@H]1C,-23.9%
5,C[C@H](CO)N1C[C@H](C)[C@@H](CN(C)Cc2ccccc2)Oc2c(NS(C)(=O)=O)cccc2C1=O,26.7% [at 5 µM]
6,C[C@H](CO)N1C[C@H](C)[C@@H](CN(C)S(=O)(=O)c2ccc(Cl)cc2)Oc2c(NC(=O)c3cnccn3)cccc2C1=O,-16.5%
7,C[C@@H]1CN([C@H](C)CO)C(=O)c2cccc(NS(=O)(=O)c3cn(C)cn3)c2O[C@@H]1CN(C)Cc1ccncc1,14.4%
8,Cc1noc(C)c1NC(=O)Nc1cccc2c1O[C@@H](CN(C)Cc1ccc(-c3ccccc3)cc1)[C@@H](C)CN([C@@H](C)CO)C2=O,25.3%
9,CNC[C@H]1Oc2c(NS(=O)(=O)c3cccs3)cccc2C(=O)N([C@@H](C)CO)C[C@@H]1C,-3.22%
10,C[C@H]1CN([C@@H](C)CO)C(=O)c2cccc(NS(=O)(=O)c3cccs3)c2O[C@@H]1CN(C)C(=O)NC1CCCCC1,29.2%
11,COc1ccc(S(=O)(=O)N(C)C[C@H]2Oc3c(NS(=O)(=O)c4ccc(F)cc4)cccc3C(=O)N([C@H](C)CO)C[C@H]2C)cc1,-5.26%
12,C[C@H](CO)N1C[C@H](C)[C@@H](CN(C)C(=O)Nc2ccc3c(c2)OCO3)Oc2c(NC(=O)C3CCOCC3)cccc2C1=O,-14.1%
13,C[C@H]1CN([C@@H](C)CO)C(=O)c2cccc(NC(=O)c3ccncc3)c2O[C@@H]1CN(C)S(=O)(=O)c1ccccc1,16.5%
14,Cc1ccc(S(=O)(=O)Nc2cccc3c2O[C@H](CN(C)C(=O)NC(C)C)[C@@H](C)CN([C@H](C)CO)C3=O)cc1,11.7%
15,C[C@@H]1CN([C@@H](C)CO)C(=O)c2cccc(NC(=O)c3cnccn3)c2O[C@@H]1CN(C)S(=O)(=O)c1cccs1,-13%
16,CC(C)NC(=O)Nc1cccc2c1O[C@@H](CN(C)Cc1ccc(C(F)(F)F)cc1)[C@@H](C)CN([C@H](C)CO)C2=O,-18.5%
17,Cc1cc(C(=O)Nc2cccc3c2O[C@@H](CN(C)C(=O)Nc2ccccc2)[C@@H](C)CN([C@H](C)CO)C3=O)n(C)n1,4.05%
18,C[C@H](CO)N1C[C@H](C)[C@@H](CN(C)C(=O)Nc2ccc(C(F)(F)F)cc2)Oc2c(NS(=O)(=O)c3ccc(Cl)cc3)cccc2C1=O,11%
19,Cc1ccc(S(=O)(=O)N(C)C[C@H]2Oc3c(NC(=O)Nc4c(C)noc4C)cccc3C(=O)N([C@@H](C)CO)C[C@H]2C)cc1,4.2%
20,C[C@@H]1CN([C@@H](C)CO)C(=O)c2cccc(NS(=O)(=O)c3cn(C)cn3)c2O[C@H]1CN(C)C(=O)Nc1ccc2c(c1)OCO2,-29.3%
21,Cc1noc(C)c1NC(=O)Nc1cccc2c1O[C@@H](CN(C)C(=O)NC1CCCCC1)[C@@H](C)CN([C@@H](C)CO)C2=O,-25.2%
22,C[C@@H]1CN([C@@H](C)CO)C(=O)c2cccc(NS(=O)(=O)c3ccccc3)c2O[C@@H]1CN(C)CC1CC1,-7.83%
